Where a name gives a salt, the structure may show the parent alone. Read-outs that look alike come from different tables or passages of the source. Screen size: about 5,300 compounds; about 130 (2.5%) showed an effect of 50% or more. This excerpt belongs to a sample that is enriched for strong results.
Tested on: M. mycetomatis strain mm55
Details: primary screen, metabolic activity vs growth control, 96 h, 2 µM, inhibitor
[1] = Madurella mycetomatis metabolic activity at 2µM (%)

SMILES	% viability [%]	% viability [1] [%]
CC(=O)N[C@H]1[C@H]([C@H](O)[C@H](O)CO)OC(C(=O)O)=C[C@@H]1N=C(N)N [ONC0004525, zanamivir relenza]	62.68	
CCCCCCCCCCCC1=C(O)C(=O)C=C(O)C1=O [ONC0001079, embelin]	49.47	
O=C(O)/C(Cc1ccccc1[N+](=O)[O-])=N/Nc1nc(-c2ccc(Cl)c(Cl)c2)cs1 [ONC0005147, 4egi1]	73.1	
CCN(CC)c1ccc(C(=C2C=CC(=[N+](CC)CC)C=C2)c2ccccc2)cc1 [ONC0002765, brilliant green]	123.8	
O=C(O)c1cc(/N=N/c2ccc(S(=O)(=O)Nc3ccccn3)cc2)ccc1O [ONC0000599, sulfasalazine]	109.1	
NC1=N[C@H]2[C@H](CCCCC(=O)O)SC[C@H]2N1 [ONC0003635, 2iminobiotin]	86.51	
NC[C@H]1O[C@H](O[C@H]2C(O[C@@H]3O[C@H](CO)[C@@H](O)[C@H]3O)[C@@H](O)[C@H](N)C[C@@H]2N)[C@H](N)[C@@H](O)[C@@H]1O (stereo partly drawn) [ONC0002301, ribostamycin sulfate]	111.7	
Cc1cccc(-c2[nH]c(C(C)(C)C)nc2-c2ccc3c(c2)OCO3)n1 [ONC0005219, sb505124]	129	
c1cnc(NCc2ccc(CNc3ncccn3)cc2)nc1 [ONC0002000, msx122]	83.13	
O=C1OC2(c3cc(I)c(O)c(I)c3Oc3c2cc(I)c(O)c3I)c2c(Cl)c(Cl)c(Cl)c(Cl)c21 [ONC0002798, rose bengal sodium salt]		83.07
CC1=C(CCC(=O)O)c2cc3[nH]c(cc4nc(cc5[nH]c(cc1n2)c(C)c5C(C)O)C(C)=C4C(C)O)c(C)c3CCC(=O)O (stereo not drawn) [ONC0002122, hematoporphyrin]	86.42	
CC(O)COC[C@H]1O[C@@H]2O[C@H]3[C@H](O)[C@@H](O)[C@@H](O[C@H]4[C@H](O)[C@@H](O)[C@@H](O[C@H]5[C@H](O)[C@@H](O)[C@@H](O[C@H]6[C@H](O)[C@@H](O)[C@@H](O[C@H]7[C@H](O)[C@@H](O)[C@@H](O[C@H]8[C@H](O)[C@@H](O)[C@@H](O[C@H]1[C@H](O)[C@H]2O)O[C@@H]8COCC(C)O)O[C@@H]7COCC(C)O)O[C@@H]6COCC(C)O)O[C@@H]5COCC(C)O)O[C@@H]4COCC(C)O)O[C@@H]3COCC(C)O (stereo partly drawn) [ONC0003826, hydroxypropylbetacyclodextrin]	73.6	
O=C(Nc1cccc(Cl)c1)c1ccccn1 [ONC0004653, vu 0364770]	68.57	
c1ccc2sc(N3CCN(Cc4ccc5c(c4)OCO5)CC3)nc2c1 [ONC0000161, 214piperonylpiperazinylbenzothiazole]	77.89	
CC(C)OC(=O)CNC(=O)[C@H](CS)NC(=O)CC[C@H](N)C(=O)O [ONC0002985, glutathionemonoisopropylester]	70.59	
OC[C@H]1O[C@H](O[C@H]2[C@H](O)[C@@H](O)[C@H](O)O[C@@H]2CO)[C@H](O)[C@@H](O)[C@@H]1O [ONC0000327, dmaltose]	54.64	
NC[C@H]1O[C@H](O[C@H]2[C@H](O[C@@H]3O[C@H](CO)[C@@H](O)[C@H]3O)[C@@H](O)[C@H](N)C[C@@H]2N)[C@H](N)[C@@H](O)[C@@H]1O [ONC0001104, ribostamycin sulfate]	39.68	

SMILES	% viability [%]	% viability [1] [%]
C[N+]1(C)CCC(=C(c2ccccc2)c2ccccc2)CC1 [ONC0004508, diphemanil methylsulfate]	48.99	
O=C(CCCCCCC(=O)NO)NO [ONC0001756, sbha]	85.39	
OC[C@H]1O[C@H](O[C@H]2O[C@H](CO)[C@@H](O)[C@H](O)[C@H]2O)[C@H](O)[C@@H](O)[C@@H]1O [ONC0003487, trehalose]	42.59	
COc1ccc(C[C@H](C)NC[C@@H](O)c2ccc(O)c(NC=O)c2)cc1 [ONC0001548, formoterol]	81.88	
COC(=O)[C@H]1[C@@H](C)[C@@H](OC)C=CO[C@@]2(C)Oc3c(C)c(O)c4c(O)c(cc(O)c4c3C2=O)NC(=O)/C(C)=C\C=C/[C@@H](C)[C@@H](O)[C@@H](C)[C@H](O)[C@@H]1C [ONC0003453, rifamycin sv sodium salt]	53.39	
Nc1ncn([C@H]2C[C@H](O)[C@@H](CO)O2)c(=O)n1 [ONC0003115, decitabine]	79.17	
CC(C)c1ccc(C(=O)NC(=N)N)cc1S(C)(=O)=O [ONC0004136, cariporide]	93.97	
C#C[C@]1(O)CCC2C3CCC4=C(CCC(=O)C4)C3CC[C@@]21C (stereo partly drawn) [ONC0000393, norethynodrel]	78.62	
O=C(NC1CCN(Cc2ccccc2)CC1)c1ccc(I)cc1 [ONC0003079, 4ibp]	71.08	
CC(C)c1cc(CNc2nc(Nc3cc(C4CC4)[nH]n3)cc(N3CCN(C)CC3)n2)on1 [ONC0000976, xl228]	85.75	
CC(C)CCN1c2nc(Nc3cc(F)c(O)c(F)c3)ncc2N(C)C(=O)C1C (stereo not drawn) [ONC0004496, bid1870]	46.32	
CNC(=O)ON(C(C)=O)C(=O)NC [ONC0003740, caracemide]	136.5	
CCCCCCCCCCCCOS(=O)(=O)O [ONC0002181, sodiumdodecylsulfate]		96.71
NC(=O)c1cc[n+](CC2=C(C(=O)O)N3C(=O)[C@@H](NC(=O)Cc4cccs4)[C@H]3SC2)cc1 [ONC0005624, cefalonium]	95.75	
NC(=O)[C@H]1CCS[C@@H]2C[C@]3(CCCN3C(=O)Cc3ccc(NC(=O)COc4ccc(Cl)cc4Cl)cc3)C(=O)N12 [ONC0001082, st 2825]	47.43	
COc1ccc(Nc2nccc(NCCO)n2)cc1 [ONC0000720, cardiogenolc]	79.31	
